T1: RBFOX1 RRM (Homo sapiens, UniProt Q9NWB1 109-208)
T1 sequence: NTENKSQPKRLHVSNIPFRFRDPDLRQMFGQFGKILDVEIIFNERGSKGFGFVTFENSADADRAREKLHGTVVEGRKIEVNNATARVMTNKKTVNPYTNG

B1: GGGGCAU (DNA:RNA)
RNA: GGGAGACCGGAAUUCAGAUUGUCCGGGGCAUUUAAAUCCCGUCGUAGCCACCA
DNA 1: CAATCTGAATTCCGGTCTCCC
DNA 2: TGGTGGCTACGACGGGATT
B2: GGGCAUC (DNA:RNA)
RNA: B1 RNA with G28C, C29A, A30U, U31C
DNA 1: CAATCTGAATTCCGGTCTCCC
DNA 2: TGGTGGCTACGACGGGATT
B3: CGGGCAU (DNA:RNA)
RNA: B1 RNA with G25C
DNA 1: CAATCTGAATTCCGGTCTCCC
DNA 2: TGGTGGCTACGACGGGATT
B4: GGGCAUG (DNA:RNA)
RNA: B1 RNA with G28C, C29A, A30U, U31G
DNA 1: CAATCTGAATTCCGGTCTCCC
DNA 2: TGGTGGCTACGACGGGATT
B5: GGGCAUA (DNA:RNA)
RNA: B1 RNA with G28C, C29A, A30U, U31A
DNA 1: CAATCTGAATTCCGGTCTCCC
DNA 2: TGGTGGCTACGACGGGATT
B6: GGGCAUU (DNA:RNA)
RNA: B1 RNA with G28C, C29A, A30U
DNA 1: CAATCTGAATTCCGGTCTCCC
DNA 2: TGGTGGCTACGACGGGATT
B7: CGCCCAU (DNA:RNA)
RNA: B1 RNA with G25C, G27C, G28C
DNA 1: CAATCTGAATTCCGGTCTCCC
DNA 2: TGGTGGCTACGACGGGATT
B8: AGCCGAC (DNA:RNA)
RNA: B1 RNA with G25A, G27C, G28C, C29G, U31C
DNA 1: CAATCTGAATTCCGGTCTCCC
DNA 2: TGGTGGCTACGACGGGATT
B9: UCGCCUU (DNA:RNA)
RNA: B1 RNA with G25U, G26C, G28C, A30U
DNA 1: CAATCTGAATTCCGGTCTCCC
DNA 2: TGGTGGCTACGACGGGATT
B10: CGGAAGA (DNA:RNA)
RNA: B1 RNA with G25C, G28A, C29A, A30G, U31A
DNA 1: CAATCTGAATTCCGGTCTCCC
DNA 2: TGGTGGCTACGACGGGATT
B11: GUCAGAA (DNA:RNA)
RNA: B1 RNA with G26U, G27C, G28A, C29G, U31A
DNA 1: CAATCTGAATTCCGGTCTCCC
DNA 2: TGGTGGCTACGACGGGATT
B12: GGAAGAA (DNA:RNA)
RNA: B1 RNA with G27A, G28A, C29G, U31A
DNA 1: CAATCTGAATTCCGGTCTCCC
DNA 2: TGGTGGCTACGACGGGATT
B13: GGGAGAA (DNA:RNA)
RNA: B1 RNA with G28A, C29G, U31A
DNA 1: CAATCTGAATTCCGGTCTCCC
DNA 2: TGGTGGCTACGACGGGATT
B14: GGGAAGA (DNA:RNA)
RNA: B1 RNA with G28A, C29A, A30G, U31A
DNA 1: CAATCTGAATTCCGGTCTCCC
DNA 2: TGGTGGCTACGACGGGATT
B15: GGAGAAA (DNA:RNA)
RNA: B1 RNA with G27A, C29A, U31A
DNA 1: CAATCTGAATTCCGGTCTCCC
DNA 2: TGGTGGCTACGACGGGATT
B16: ACUGGCG (DNA:RNA)
RNA: B1 RNA with G25A, G26C, G27U, C29G, A30C, U31G
DNA 1: CAATCTGAATTCCGGTCTCCC
DNA 2: TGGTGGCTACGACGGGATT
B17: CAGGCCG (DNA:RNA)
RNA: B1 RNA with G25C, G26A, A30C, U31G
DNA 1: CAATCTGAATTCCGGTCTCCC
DNA 2: TGGTGGCTACGACGGGATT
B18: GCUUGUC (DNA:RNA)
RNA: B1 RNA with G26C, G27U, G28U, C29G, A30U, U31C
DNA 1: CAATCTGAATTCCGGTCTCCC
DNA 2: TGGTGGCTACGACGGGATT
B19: GCUUGAG (DNA:RNA)
RNA: B1 RNA with G26C, G27U, G28U, C29G, U31G
DNA 1: CAATCTGAATTCCGGTCTCCC
DNA 2: TGGTGGCTACGACGGGATT
B20: GCCGCGC (DNA:RNA)
RNA: B1 RNA with G26C, G27C, A30G, U31C
DNA 1: CAATCTGAATTCCGGTCTCCC
DNA 2: TGGTGGCTACGACGGGATT
B21: GCUUGAA (DNA:RNA)
RNA: B1 RNA with G26C, G27U, G28U, C29G, U31A
DNA 1: CAATCTGAATTCCGGTCTCCC
DNA 2: TGGTGGCTACGACGGGATT
B22: CGCGCGC (DNA:RNA)
RNA: B1 RNA with G25C, G27C, A30G, U31C
DNA 1: CAATCTGAATTCCGGTCTCCC
DNA 2: TGGTGGCTACGACGGGATT
B23: GCGCUGG (DNA:RNA)
RNA: B1 RNA with G26C, G28C, C29U, A30G, U31G
DNA 1: CAATCTGAATTCCGGTCTCCC
DNA 2: TGGTGGCTACGACGGGATT
B24: GCUCGUC (DNA:RNA)
RNA: B1 RNA with G26C, G27U, G28C, C29G, A30U, U31C
DNA 1: CAATCTGAATTCCGGTCTCCC
DNA 2: TGGTGGCTACGACGGGATT
B25: CGUUGAG (DNA:RNA)
RNA: B1 RNA with G25C, G27U, G28U, C29G, U31G
DNA 1: CAATCTGAATTCCGGTCTCCC
DNA 2: TGGTGGCTACGACGGGATT
B26: GCGCUUG (DNA:RNA)
RNA: B1 RNA with G26C, G28C, C29U, A30U, U31G
DNA 1: CAATCTGAATTCCGGTCTCCC
DNA 2: TGGTGGCTACGACGGGATT
B27: GCUCUUG (DNA:RNA)
RNA: B1 RNA with G26C, G27U, G28C, C29U, A30U, U31G
DNA 1: CAATCTGAATTCCGGTCTCCC
DNA 2: TGGTGGCTACGACGGGATT
B28: GCUGGUC (DNA:RNA)
RNA: B1 RNA with G26C, G27U, C29G, A30U, U31C
DNA 1: CAATCTGAATTCCGGTCTCCC
DNA 2: TGGTGGCTACGACGGGATT
B29: CCGCUGG (DNA:RNA)
RNA: B1 RNA with G25C, G26C, G28C, C29U, A30G, U31G
DNA 1: CAATCTGAATTCCGGTCTCCC
DNA 2: TGGTGGCTACGACGGGATT

Positions count from the first letter of the chain named. The full ranking holds about 16,000 sequences; the median of “ka relative to ugcaugu” is about 0.0091, and the highest 2% start at about 0.032. For the sample, the highest values were picked, then their nearest neighbours and some sequences at random.

The target of the assay is T1, RBFOX1 RRM. In words: EMSA; HiTS-Eq, 1 nM pool, 10 min; buffer printed only for the single-RNA assays: 10 mM Tris pH 7.5, 150 mM NaCl, 3.4 mM EDTA, 0.001% NP-40, 30 C. The following applies: tags: His6 N-terminal (pET28a); label: 5' 32P. In outline:
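A pool of RNA with 7 randomized nucleotides, 5′-radiolabelled and with DNA-annealed flanks, was equilibrated at 1 nM for 10 min in 50 µL with purified RbFox RRM, wild type or mutant, across increasing protein concentrations. Free RNA was separated by 8% native PAGE, excised, reverse-transcribed, barcoded by PCR and sequenced. Relative association constants were obtained from read-count changes of each RNA species versus the control reaction and normalised to the cognate motif.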
Take B1: the binding signal was 0.0283 KA relative to UGCAUGU. With B2 the figure was 0.0179 KA relative to UGCAUGU. Regarding B3, the binding signal was 0.0317 KA relative to UGCAUGU. With B4 the figure was 0.519 KA relative to UGCAUGU; with B5, 0.0114 KA relative to UGCAUGU; with B6, 0.0157 KA relative to UGCAUGU. With B7 the figure was 0.00281 KA relative to UGCAUGU; with B8, 0.00754 KA relative to UGCAUGU.

With B9, the binding signal is 0.0126 KA relative to UGCAUGU. For B10 the value was 0.0191 KA relative to UGCAUGU; for B11, 0.0136 KA relative to UGCAUGU; for B12, 0.0149 KA relative to UGCAUGU. With B13 the figure was 0.0327 KA relative to UGCAUGU. Consider B14, for which the binding signal was 0.0349 KA relative to UGCAUGU. For B15 the value was 0.0138 KA relative to UGCAUGU. For B16 the value was 0.0166 KA relative to UGCAUGU; for B17, 0.00997 KA relative to UGCAUGU; for B18, 0.0386 KA relative to UGCAUGU. For B19 the value was 0.0353 KA relative to UGCAUGU; for B20, 0.0197 KA relative to UGCAUGU. With B21, the binding signal is 0.0288 KA relative to UGCAUGU. With B22, the binding signal is 0.0126 KA relative to UGCAUGU. For B23 the value was 0.0322 KA relative to UGCAUGU. With B24 the figure was 0.0303 KA relative to UGCAUGU; with B25, 0.0235 KA relative to UGCAUGU. With B26 the figure was 0.0323 KA relative to UGCAUGU; with B27, 0.014 KA relative to UGCAUGU.

Take B28: the binding signal is 0.0255 KA relative to UGCAUGU.

Regarding B29, the binding signal was 0.0189 KA relative to UGCAUGU.

For the origin of these results see paper PMC9911399, “Two distinct binding modes provide the RNA-binding protein RbFox with extraordinary sequence specificity”.
